FLuc inh-1: Firefly luciferase inhibition profiling of diverse chemical library using quantitative high-throughput screening; Luciferin 4-monooxygenase (Photinus pyralis), P08659; purified P. pyralis luciferase, luminescence, biochemical; Potency, µM (highest dose often 115 µM), usual class: inhibitors; 76,000 compounds, 2.5% hits; AID 1347043, 2019; further: on the % scale 0 is the no-effect control and ±100 the full control effect; nearly all actives have a fitted effect of over 65% in size
Target sequence (P08659 whole entry, looked up): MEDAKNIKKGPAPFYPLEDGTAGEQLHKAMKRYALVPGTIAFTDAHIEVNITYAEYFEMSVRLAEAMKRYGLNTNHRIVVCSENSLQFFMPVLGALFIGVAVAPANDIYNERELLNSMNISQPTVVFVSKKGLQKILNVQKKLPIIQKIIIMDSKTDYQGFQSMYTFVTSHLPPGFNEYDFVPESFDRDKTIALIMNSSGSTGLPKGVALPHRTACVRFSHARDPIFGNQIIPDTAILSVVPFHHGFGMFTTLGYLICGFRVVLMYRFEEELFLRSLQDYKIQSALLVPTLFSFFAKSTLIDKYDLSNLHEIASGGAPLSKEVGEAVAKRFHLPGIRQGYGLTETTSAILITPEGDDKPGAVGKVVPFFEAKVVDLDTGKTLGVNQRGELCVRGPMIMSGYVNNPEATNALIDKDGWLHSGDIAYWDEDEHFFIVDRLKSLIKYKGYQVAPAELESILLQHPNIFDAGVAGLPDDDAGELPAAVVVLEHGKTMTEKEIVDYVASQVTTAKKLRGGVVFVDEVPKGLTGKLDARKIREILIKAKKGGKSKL
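Cell-free enzyme assay, 10nM P. pyralis luciferase, luciferin and ATP each at 10uM. Inhibition profiled over a 6-point titration, read as luminescence.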
HEK293 tox: Cytotoxic Profiling in HEK 293 Cell Line of Diverse Libraries Using Quantitative High-Throughput Screening; HEK 293 viability, ATP luminescence (CellTiter-Glo), 48-72 h; 94,000 compounds, 6.6% hits; AID 1345083, 2018; Potency, µM (series often up to 115 µM), for the others: at the top dose activity change, negative = cytotoxicity, usual class: inhibitors; further: on the % scale 0 is the no-effect control and ±100 the full control effect; nearly all actives have a fitted effect of over 60% in size
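HEK 293 cells at 250 cells/well were exposed to compounds by pintool transfer for 48 or 72 hr at 37 degree Celsius, 5% CO2. Viability was read as ATP-coupled luminescence with CellTiter-Glo after 10 min at room temperature.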
NIH3T3 tox: Cytotoxic Profiling in NIH 3T3 Cell Line of Diverse Libraries Using Quantitative High-Throughput Screening; NIH 3T3 viability, CellTiter-Glo ATP luminescence, 48-72 h; Potency, µM (top dose mostly 96.7 µM), for the others: at the top dose activity change, negative = cytotoxicity, hits mostly inhibitors; 94,000 compounds, 4.3% hits; further: on the % scale 0 is the no-effect control and ±100 the full control effect; nearly all actives have a fitted effect of over 55% in size
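Cytotoxicity is measured as loss of cellular ATP: NIH 3T3 cells (400/well) are exposed to compound for 48 or 72 hr at 37 °C, then CellTiter-Glo luminescence is imaged after 10 min at room temperature.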
hNpr1 antagonist: Natriuretic polypeptide receptor (hNpr1) antagonism - Primary qHTS; HEK293 hNpr1 GloSensor cGMP, ANP-stimulated luminescence; Potency, µM (top dose mostly 46.3 µM), for inactives: top-dose activity change, negative = inhibition, hits mostly inhibitors; 76,000 compounds, 1.6% hits; calls by dose curve; further: on the % scale 0 is the no-effect control and ±100 the full control effect; nearly all actives have a fitted effect of over 60% in size
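Compound pre-incubated 30 min at room temperature on GloSensor-loaded HEK293 cells stably carrying hNpr1 and the pGS-40F cGMP biosensor. Stimulation uses hNppA at 0.1 nM final; luminescence is taken at baseline and 20 min post-agonist.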
GPT2 inh: Primary qHTS assay for inhibitors of Glutamate pyruvate transaminase 2 (GPT2); Alanine aminotransferase 2 (Homo sapiens), Q8TD30; Recombinant GPT2, coupled pyruvate oxidase/HRP Amplex Red fluorescence; Potency, µM (doses to about 57.7 µM), for the others: top-dose activity change, negative = inhibition, actives largely listed as inhibitors; 100,000 compounds, 0.25% hits; further: on the % scale 0 is the no-effect control and ±100 the full control effect; nearly all actives have a fitted effect of over 60% in size
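Fluorescence read-out: pyruvate from GPT2 turnover coupled to pyruvate oxidase, HRP and Amplex Red (0.2mM ThPP, 0.2U/mL PO and HRP, 50uM Amplex final). Substrates 250uM a-KG, 2mM L-alanine; enzyme 10ng/uL; 30 min RT.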
FLuc SDR no ATP: Firefly luciferase (FLuc-C-HiBiT) SDR gain of signal screen - without ATP. shares compounds with FLuc inh-1. Purified FLuc-C-HiBiT, Nano-Glo HiBiT luminescence, no ATP. Potency, µM (top dose mostly 32.7 µM), without a hit: at the highest dose activation (signal gain), most hits filed as activators. 1,300 compounds, 7.8% hits. AID 1963318, 2024; further: nearly all actives have a fitted effect of over 55% in size
FLuc SDR ATP: Firefly luciferase (FLuc-C-HiBiT) SDR gain of signal screen - plus ATP; shares compounds with FLuc inh-1; purified FLuc-C-HiBiT + ATP, HiBiT complementation luminescence; Potency, µM (series often up to 32.7 µM), without a hit: at the top dose activation (gain of signal), usual class: activators; 1,300 compounds, 8.7% hits; AID 1963319, 2024;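 further: signal reports ligand binding via conformational change of the enzyme rather than luciferase catalysis; % of control where 0% means no effect; nearly all actives have a fitted effect of over 55% in size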
FLuc inh-2: Firefly luciferase (FLuc-C-HiBiT) enzymatic inhibition screen - Functional assay; 1,300 compounds, 42% hits; Potency, µM (top dose mostly 32.7 µM), without a hit: top-dose activity change, negative = inhibition, actives largely listed as inhibitors; shares compounds with FLuc inh-1; purified FLuc-C-HiBiT enzyme, luciferin luminescence; further: on the % scale 0 is the no-effect control and ±100 the full control effect; nearly all actives have a fitted effect of over 70% in size
* = called active by the depositor; i = inactive; u = inconclusive; x = no result given; [ ] = another dose, or the depositor's remark. A selection: hits, their analogues and other compounds. The true share with any hit is near 10%. Unless noted, the call rests on the fitted dose curve; in most records, active means well fitted curve in the direction sought with a large enough effect; inconclusive means small, poorly fitted or top-dose-only effect, or another doubt; inactive means no such curve, though single readings can be large; an effect the other way counts as inactive or inconclusive. Potency means the concentration at half of the fitted maximal effect.

SMILES | FLuc inh-1 | HEK293 tox | NIH3T3 tox | hNpr1 antagonist | GPT2 inh | FLuc SDR no ATP | FLuc SDR ATP | FLuc inh-2
COC(=O)c1sc(NC(=O)CC[C@H]2NC(=O)c3ccccc3NC2=O)nc1C | i | -17.0% | u | 3.4% | i | x | x | x
COc1ccccc1C(=O)N1CCCN(c2cc(-c3ccc(F)cc3)[nH]n2)CC1 | i | u | u | -12.2% | -12.0% | x | x | x
CC(C)c1noc([C@@H]2C[C@H]3C(=O)NCCCCCCN(C(=O)CCc4ccccc4)[C@H]3C2)n1 | i | u | -19.6% | -0.2% | i | x | x | x
CCCn1c(C)cnc1CC1CCN(C(=O)C2(c3ccc(OC)cc3)CC2)C1 (centres undefined) | 6.31µM* | 28.2µM* | -25.5% | -21.1% | -21.4% | 11.6% | 17.0% | -13.8%
COc1ccc(C(=O)NCCn2ccn3nc(-c4ccc(C)cc4C)cc3c2=O)cc1F | 1.26µM* | u | u | u | i | 31.8% | u | 3.51µM*
COc1ccc(CCC(=O)N2CC[C@H]3C(=O)NCCCCCCN(Cc4ccncc4)[C@@H]3C2)cc1 | i | 1.0% | u | 3.8% | i | x | x | x
CN(C)C(=O)c1ccnc(-c2nnc3ccc(NC4CCCCC4)nn23)c1 | i | 0.8%[172 µM] | u | 4.2%[70.6 µM] | -10.9%[88.5 µM] | x | x | x
O=C(COc1ccccc1Cl)Nc1ccc(-c2nc3ccccc3s2)cc1 | x | x | x | x | x | 11.7% | 8.0% | -5.0%
COc1ccc(S(=O)(=O)N2C[C@@H]3C[C@H](C2)c2c(-c4ccc(NC(C)=O)cc4)ccc(=O)n2C3)cc1 | i | -7.6% | -3.2% | -5.6% | 1.7% | x | x | x
COc1cc2nc(N3CCCC3)nc(NCCCCCN3CCCC3)c2cc1OC | x | x | x | x | -4.5% | x | x | x
Cc1ccc(-c2cc3c(=O)n(CCNC(=O)c4ccco4)ccn3n2)c(C)c1 | 8.91µM* | u | u | -11.9% | i | 22.1% | 15.4% | u
COc1cccc(-c2nc3cc(NC(=O)c4ccc(F)c(C#N)c4)ccc3s2)c1 | x | x | x | x | x | 14.6% | 11.6% | -6.9%
Cc1cc(C)n(CC(=O)N2CCC3(CC2)CC(N2CCN(C(C)C)CC2)CCO3)n1 (centres undefined) | i | 3.2% | 3.7% | 2.4% | i | x | x | x
Cc1ccccc1-c1noc(-c2ccc(NC(C)c3cnn(C)c3)nc2)n1 (centres undefined) | 0.316µM* | 31.6µM* | 44.7µM* | 7.94µM* | -9.0% | u | u | 0.989µM*
COCCNC(=O)CNC(=O)c1cccc(-c2ccc(SC)cc2)c1 | x | u | -24.8% | x | -40.3% | x | x | x
O=S(=O)(c1cccs1)N1CCN(c2ccnc3ccnn23)CC1 | x | u | u | x | i | x | x | x
Cc1cnc(CC2CCN(C(=O)Nc3ccc4c(c3)OCCO4)C2)n1C1CC1 (centres undefined) | x | -3.0% | -16.5% | x | u | x | x | x
COc1cc(OC)c(NC(=O)Cn2c(SCc3ccccc3F)nc3cccnc32)cc1Cl | x | x | x | x | x | 18.4% | 12.4% | -8.2%
